Measurements as given in PubChem BioAssay (NCATS).
Inconclusive results are not listed. A number with no mark means an inactive call. Activity calls are given as the source filed them. The call rests on the fitted dose curve; in most records, active means well fitted inhibition curve with a large enough effect; inconclusive means small, poorly fitted or top-dose-only effect; inactive means flat fitted curve, though single readings scatter.

System: Zika virus NS2B-NS3 protease
Assay: Primary screen GU AMC qHTS for Zika virus inhibitors (AID 1347154);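 further: 0% = no-inhibitor control and -100% = no-enzyme control; nearly all actives have a fitted effect of over 70% in size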
Conditions: Zika NS2B-NS3 unlinked protease, AMC fluorogenic substrate; series mostly up to 54.1 µM; activity change, negative = inhibition: at the top concentration
Method in brief: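 Unlinked Zika NS2B hydrophilic domain–NS3 protease complex at 25 nM in 10 mM Tris-HCl pH 8.0, 0.01% Tween 20, with an AMC peptide substrate. Fluorescence change (340/450 nm) over 15 min at room temperature, normalized to controls, fitted to 4-parameter Hill.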

| Structure (SMILES) | activity change, negative = inhibition | Potency |
| --- | --- | --- |
| CCNC(=O)Nc1ccc(-c2nc3c(c(N4CCOC[C@H]4C)n2)CCN(C2COC2)C3)cc1 | -1.21% | – |
| CC[C@]12C=CCN3CC[C@@]4(c5cc([C@@]6(C(=O)OC)C[C@H]7C[C@@H](C(C)(F)F)CN(Cc8c6[nH]c6ccccc86)C7)c(OC)cc5N(C)[C@H]4[C@@](O)(C(=O)OC)[C@H]1OC(C)=O)[C@@H]32 | 0.27% | – |
| Oc1ccc(-c2ccc(-c3cc(Nc4cccc(CNC5CC5)c4)n[nH]3)cc2)c(O)c1 | -3.06% | – |
| COc1cccc2c1C(=O)c1c(O)c3c(c(O)c1C2=O)C[C@@](O)(C(=O)CO)C[C@@H]3O[C@H]1C[C@H](N)[C@H](OC2CCCCO2)[C@H](C)O1 (stereo not given in full) | 10.5% | – |
| CC(=O)C1=C(O)C=C2Oc3c(C(C)=O)c(O)c(C)c(O)c3C2(C)C1=O (stereo not given) | -10.7% | – |
| COc1cc([C@@H]2c3cc4c(cc3[C@H](O)[C@H]3COC(=O)[C@@H]23)OCO4)cc(OC)c1OC | 9.52% | – |
| COC(=O)C1C2CC3c4[nH]c5cc(OC)ccc5c4CCN3CC2CC(OC(=O)c2cc(OC)c(OC)c(OC)c2)C1OC (stereo not given) | 21.7% | – |
| NC(=O)Nc1sc(-c2ccc(F)cc2)cc1C(N)=O | – | inactive |
| O=C(C=Cc1ccc(CN(CCO)CCc2c[nH]c3ccccc23)cc1)NO | -14.1% | – |
| CCC(C=C[C@@H]1OC(=O)C=C[C@H]1C)=C[C@H](C)CC=CC(C)=C[C@@H](C)C(=O)[C@@H](C)[C@H](O)[C@@H](C)CC(C)=CC(=O)O | 23.8% [at 2.16 µM] | – |
| CC(C)c1cnn2c(NCc3ccccc3)cc(NCCCCCCN)nc12 | 9.76% | – |
| CN1C(C(=O)Nc2ccccn2)=C(O)c2sc(Cl)cc2S1(=O)=O | -6.17% | – |
| CC(C)C[C@H](NC(=O)CNC(=O)c1cc(Cl)ccc1Cl)B1OC(=O)CC(CC(=O)O)(C(=O)O)O1 (stereo not given in full) | 2.52% | – |
| O=C(Nc1cccc(Nc2ncc(Br)c(NCCc3cnc[nH]3)n2)c1)N1CCCC1 | 3.32% | – |
| CC(=O)O[C@@]12CO[C@H]1C[C@H](O)[C@@]1(C)C(=O)[C@H](O)C3=C(C)[C@@H](OC(=O)C(O)[C@@H](NC(=O)OC(C)(C)C)c4ccccc4)C[C@@](O)([C@@H](OC(=O)c4ccccc4)[C@@H]21)C3(C)C (stereo not given in full) | 6.61% | – |
| O=C(CCCCCCC(=O)Nc1cccnc1)NO | 0.587% | – |
| C[C@@H]1C(=O)O[C@H]2CC34[C@H]5C[C@@H](C(C)(C)C)C36[C@H](OC(=O)[C@@H]6O)O[C@@]4(C(=O)O5)[C@]21O (stereo not given in full) | 16.7% | – |
| O=C(CN1C(=O)C2(CCCC2)NC[C@H]1c1cc(F)cc(F)c1)Nc1ccc2c(c1)C[C@@]1(C2)C(=O)Nc2ncccc21 | 2.16% | – |

| Structure (SMILES) | activity change, negative = inhibition | Potency |
| --- | --- | --- |
| Cc1cc(O)c2c(c1)C(=O)c1cccc(O)c1C2=O | 6.61% | – |
| COc1ccc([C@@H]2CNC(=O)C2)cc1OC1CCCC1 | – | inactive |
| C=CC1=C(C(=O)O)N2C(=O)[C@@H](NC(=O)C(=NO)c3csc(N)n3)[C@H]2SC1 | 3.22% | – |
| CC1(C)[C@H](O[C@H]2O[C@H](C(=O)O)[C@@H](O)[C@H](O)[C@H]2O[C@@H]2O[C@H](C(=O)O)[C@@H](O)[C@H](O)[C@H]2O)CC[C@@]2(C)[C@H]1CC[C@]1(C)[C@H]2C(=O)C=C2[C@H]3C[C@@](C)(C(=O)O)CC[C@]3(C)CC[C@]21C | 9.9% | – |
| O=[N+]([O-])c1cn2c(n1)OC[C@@H](OCc1ccc(OC(F)(F)F)cc1)C2 | 3.73% | – |
| CC(C)NC[C@@H](C(=O)N1CCN(c2ncnc3c2[C@H](C)C[C@H]3O)CC1)c1ccc(Cl)cc1 | 13.9% | – |
| COc1cc2c(cc1OC)[C@@H]1C(=O)c3ccc4c(c3O[C@@H]1CO2)C=CC(C)(C)O4 | 1.25% | – |
| CO[C@@H]1[C@@H](O)[C@H](O)[C@@H](n2c3c(Cl)cccc3c3c4c(c5c6cccc(Cl)c6[nH]c5c32)C(=O)NC4=O)O[C@@H]1CO | -1.38% | – |
| CC(C)(C)[N+]([O-])=Cc1ccc(S(=O)(=O)O)cc1S(=O)(=O)O | 1.62% | – |
| O=C(O)CCCCCC(=O)NN=C1CCCC1 | -1.69% | – |
| N#CC(=C(N)Sc1ccc(N)cc1)c1ccccc1C(F)(F)F | -2.86% | – |
| NC[C@H]1O[C@H](O[C@H]2[C@@H](O)[C@@H](O[C@H]3O[C@H](CO)[C@@H](O)[C@H](N)[C@@H]3O)[C@H](N)C[C@@H]2N)[C@H](N)C[C@H]1O | 13.5% | – |
| COc1cc(C[C@@H](CO)[C@H](CO)Cc2ccc(O)c(OC)c2)ccc1O | 7.64% | – |
| O=C1CSC(=O)N1C(CCc1ccncc1)COc1ccc(-c2cccc([N+](=O)[O-])c2)cc1 (stereo not given) | 20.1% | – |
| C=C[C@@H]1CN2CCC1C[C@H]2[C@H](O)c1ccnc2ccc(OC)cc12 (stereo not given in full) | -6.99% | – |
| CC[C@H](CC[C@@H](C)[C@H]1CC[C@H]2[C@@H]3CC=C4C[C@@H](O)CC[C@]4(C)[C@@H]3CC[C@]12C)C(C)C | -2.51% | – |
| COc1cc(C(=O)NC2CCN(C)CC2)ccc1Nc1ncc2c(n1)N(C1CCCC1)CCC(=O)N2C(C)C | -0.39% | – |
